Records with an inconclusive call do not appear. Activity calls are given as the source filed them. Calls follow the shape of the dose curve; as a rule, active = well fitted curve in the direction sought with a large enough effect; inconclusive = small, poorly fitted or top-dose-only effect, or another doubt; inactive = no such curve, though single readings can be large; an effect the other way counts as inactive or inconclusive.
Potency is read from the fitted curve at half-maximal effect.

The first test is described as follows: qHTS of pediatric cancer cell lines to identify multiple opportunities for drug repurposing: Primary screen for A673 cells (AID 1347092). Also: nearly all actives have a fitted effect of over 45% in size. As to conditions: A673 Ewing sarcoma viability, CellTiter-Glo ATP luminescence, 48 h; series mostly up to 46 µM. The procedure, abridged:
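A673 cells (500-1,000 cells/well) were treated 48 hours at 37 degrees C with compounds at 11-point (0.78 nM to 46 µM) or 8-point (0.59 nM to 46 µM) dilutions. Viability read by CellTiter-Glo luminescence; concentration-response curves fitted.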
Regarding `CC(=O)O[C@]1(C(C)=O)CC[C@H]2[C@@H]3C=C(C)C4=CC(=O)CC[C@]4(C)[C@@H]3CC[C@@]21C`, the Potency was 2.35 µM (active).
For the molecule `Cn1cc(-c2cnn3c(N)c(Br)c([C@H]4CCCNC4)nc23)cn1`, the Potency was 0.059 µM (active).
On to `N#Cc1c(C2CCNCC2)cc(-c2c(O)cccc2OCC2CC2)nc1N`, for which the Potency was 18.7 µM (active).
Consider `CN(CC(=O)N(Cc1ccc(C2CCCCC2)cc1)c1ccc(C(=O)O)c(O)c1)S(=O)(=O)c1c(F)c(F)c(F)c(F)c1F`, for which the Potency was 9.35 µM (active).
Still for that read-out and setting: the value for `O=C1CSC(=O)N1C(CCc1ccncc1)COc1ccc(-c2cccc([N+](=O)[O-])c2)cc1` (stereo not drawn) was 7.43 µM (active); that for `C=CC(=O)N1CCc2ccc(-n3c(=O)ccc4cnc5ccc(-c6cnn(C)c6)cc5c43)cc21` was 5.9 µM (active); that for `CC(C)c1cnn2c(NCc3ccccc3)cc(NCCCCCCN)nc12` was 5.9 µM (active).
With `O=C(O)CCCCCC(=O)NN=C1CCCC1`, the Potency result was “inactive”.
On the same count and under the same terms, the value for `C#C[C@]1(O)CC[C@@H]2[C@@H]3CCc4cc(O)ccc4[C@H]3CC[C@@]21C` was 14.8 µM (active); that for `CCOC(=O)N1CCN([N+]([O-])=NOc2ccc([N+](=O)[O-])cc2[N+](=O)[O-])CC1` was 9.35 µM (active); that for `C=Cc1c(C)c2cc3nc(cc4[nH]c(cc5nc(cc1[nH]2)C(C)=C5CCC(=O)O)c(CCC(=O)OC)c4C)[C@@]1(C)C3=CC=C(C(=O)OC)[C@H]1C(=O)OC` was 0.0372 µM (active).
Consider `Cc1cnn(C)c1C(=O)Nc1cc(Nc2ccc3c(C=Cc4ccccn4)n[nH]c3c2)ccc1F`, for which the Potency is 14.8 µM (active).
Still for that read-out and setting: the value for `Cc1cncc2cccc(S(=O)(=O)N3CCCN(C(=O)CN)C[C@@H]3C)c12` was 14.8 µM (active); that for `N#CC(=C(O)c1ccc(Cl)cc1Cl)c1nc2cc(Cl)ccc2c(=O)[nH]1` was “inactive”; that for `CCc1cc(C(C)=NOCc2ccc(C3CCCCC3)c(C(F)(F)F)c2)ccc1CN1CC(C(=O)O)C1` was 1.48 µM (active).
With `C[C@@H](NCc1cc2ccccc2[nH]1)c1cccc2ccccc12`, the Potency entry was “inactive”.
As to `Cc1cn([C@@H]2O[C@H](CO)[C@@H](O)[C@H]2F)c(=O)[nH]c1=O`, the Potency entry was “inactive”.
Consider `C=C[C@@H]1CN2CCC1C[C@H]2[C@H](O)c1ccnc2ccc(OC)cc12` (stereo partly drawn), for which the Potency entry was “inactive”.
In the case of `C[C@]12CCC(=O)C=C1[C@@H]1CC1[C@H]1[C@H]3[C@@H]4C[C@H]4[C@@]4(CCC(=O)O4)[C@@]3(C)CC[C@H]12` (stereo partly drawn), the Potency entry was “inactive”.
On the same count and under the same terms, the figure for `CCCNC(=O)[C@H]1O[C@H]1C(=O)N[C@H](C(=O)N1CCC[C@@H]1C(=O)OC)C(C)CC` (stereo partly drawn) is 2.35 µM (active).
As to `CCN(CC)Cc1ccc2cc(COC(=O)Nc3ccc(C(=O)NO)cc3)ccc2c1`, the Potency was 1.48 µM (active).
On the same count and under the same terms, the entry for `COc1cc(OC)c(NC(=O)Nc2cc(C)on2)cc1Cl` is “inactive”.
As for `O=C(O)c1ccc(Nc2ncc3c(n2)-c2ccc(Cl)cc2C(c2c(F)cccc2F)=NC3)cc1`, the Potency was 4.69 µM (active).
Turning to `N#CC(=C(N)Sc1ccc(N)cc1)c1ccccc1C(F)(F)F`, the Potency result was “inactive”.
On to `COc1cc(C[C@@H](CO)[C@H](CO)Cc2ccc(O)c(OC)c2)ccc1O`, for which the Potency was 0.187 µM (active).
Same read-out and setting: the value for `CCCCCCCCCCCCc1ccc(S(=O)(=O)Nc2nncs2)cc1` was “inactive”.
Regarding `Cn1cc(C2=C(c3c4n(c5ccccc35)CCC(CN)C4)C(=O)NC2=O)c2ccccc21` (stereo not drawn), the Potency is 5.9 µM (active).
As to `C#Cc1cccc(Nc2ncnc3cc(OCCOC)c(OCCO)cc23)c1`, the Potency was 0.187 µM (active).
Same read-out and setting: the value for `N=c1ccn2c(n1)O[C@H]1[C@@H](O)[C@@H](CO)O[C@H]12` was 0.372 µM (active); that for `CCOC(=O)C=C[C@H](C[C@@H]1CCNC1=O)NC(=O)[C@@H](CC(=O)[C@@H](NC(=O)c1cc(C)on1)C(C)C)Cc1ccc(F)cc1` was “inactive”.
On the same count and under the same terms, the value for `CN(C)CCN1C(=O)c2cccc3cc(N)cc(c23)C1=O` was 14.8 µM (active); that for `NC(=O)c1ncn([C@@H]2O[C@H](CO)[C@@H](O)[C@@H]2O)c1N` was “inactive”.
Turning to `Oc1cc2c(cc1O)C1c3ccc(O)c(O)c3OCC1(O)C2` (stereo not drawn), the Potency entry was “inactive”.
On to `Nc1ncn([C@@H]2O[C@H](CO)[C@@H](O)[C@@H]2O)c(=O)n1`, for which the Potency was 4.69 µM (active).
Turning to `COc1cc(C(C)C)c(Oc2cnc(NC(CO)CO)nc2N)cc1I`, the Potency was 0.372 µM (active).
Regarding `CN(C)c1ccc2cc(C(=O)N[C@@H](CCCN=C(N)CCl)C(=O)NCc3ccccc3)ccc2c1`, the Potency is 0.469 µM (active).
In the case of `CCCc1nc(C(C)(C)O)c(C(=O)O)n1Cc1ccc(-c2ccccc2-c2nn[nH]n2)cc1`, the Potency entry was “inactive”.
The same measure, in the same setting: the value for `C[C@H](O)[C@@H]1C(=O)N2C(C(=O)O)=C(S[C@@H]3CN[C@H](CNS(N)(=O)=O)C3)[C@@H](C)[C@@H]12` was “inactive”; that for `Cc1ccccc1C(=O)Nc1ccc(C(=O)N2CCCC(O)c3cc(Cl)ccc32)c(C)c1` (stereo not drawn) was “inactive”.

A further test is described as follows: qHTS of pediatric cancer cell lines to identify multiple opportunities for drug repurposing: Primary screen for BT-37 cells (AID 1347094). As to conditions: BT-37 viability, CellTiter-Glo luminescence, 48 h; series mostly up to 57.3 µM. In outline:
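Primary screen of approved and investigational compounds on cells in growth media at 37 degrees C, 5% CO2. MIPE set at 11-point and NPC set at 8-point dilutions; viability scored by ATP-based luminescence at 48 hours.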
In the case of `CC(=O)O[C@]1(C(C)=O)CC[C@H]2[C@@H]3C=C(C)C4=CC(=O)CC[C@]4(C)[C@@H]3CC[C@@]21C`, the Potency is 4.32 µM (active).
On to `Cn1cc(-c2cnn3c(N)c(Br)c([C@H]4CCCNC4)nc23)cn1`, for which the Potency was 0.685 µM (active).
For the molecule `O=C1CSC(=O)N1C(CCc1ccncc1)COc1ccc(-c2cccc([N+](=O)[O-])c2)cc1` (stereo not drawn), the Potency was 15.3 µM (active).
For the molecule `CC(C)c1cnn2c(NCc3ccccc3)cc(NCCCCCCN)nc12`, the Potency is 24.3 µM (active).
As to `O=C(O)CCCCCC(=O)NN=C1CCCC1`, the Potency result is “inactive”.
Same read-out and setting: the value for `C=Cc1c(C)c2cc3nc(cc4[nH]c(cc5nc(cc1[nH]2)C(C)=C5CCC(=O)O)c(CCC(=O)OC)c4C)[C@@]1(C)C3=CC=C(C(=O)OC)[C@H]1C(=O)OC` was 0.0769 µM (active); that for `Cc1cnn(C)c1C(=O)Nc1cc(Nc2ccc3c(C=Cc4ccccn4)n[nH]c3c2)ccc1F` was 24.3 µM (active); that for `Cc1cncc2cccc(S(=O)(=O)N3CCCN(C(=O)CN)C[C@@H]3C)c12` was “inactive”.
As for `N#CC(=C(O)c1ccc(Cl)cc1Cl)c1nc2cc(Cl)ccc2c(=O)[nH]1`, the Potency entry is “inactive”.
With `C[C@@H](NCc1cc2ccccc2[nH]1)c1cccc2ccccc12`, the Potency result is “inactive”.
For `C=C[C@@H]1CN2CCC1C[C@H]2[C@H](O)c1ccnc2ccc(OC)cc12` (stereo partly drawn), the Potency result is “inactive”.
On the same count and under the same terms, the figure for `CCCNC(=O)[C@H]1O[C@H]1C(=O)N[C@H](C(=O)N1CCC[C@@H]1C(=O)OC)C(C)CC` (stereo partly drawn) is 17.2 µM (active); for `CCN(CC)Cc1ccc2cc(COC(=O)Nc3ccc(C(=O)NO)cc3)ccc2c1` it is 1.93 µM (active); for `CCCCCCCCCCCCc1ccc(S(=O)(=O)Nc2nncs2)cc1` it is “inactive”.
As to `N=c1ccn2c(n1)O[C@H]1[C@@H](O)[C@@H](CO)O[C@H]12`, the Potency was 0.611 µM (active).
As to `CN(C)CCN1C(=O)c2cccc3cc(N)cc(c23)C1=O`, the Potency is 6.85 µM (active).
Same read-out and setting: the entry for `Oc1cc2c(cc1O)C1c3ccc(O)c(O)c3OCC1(O)C2` (stereo not drawn) is “inactive”; for `Nc1ncn([C@@H]2O[C@H](CO)[C@@H](O)[C@@H]2O)c(=O)n1` it is 10.9 µM (active).
Turning to `COc1cc(C(C)C)c(Oc2cnc(NC(CO)CO)nc2N)cc1I`, the Potency result is “inactive”.
